Test results as given in PubChem BioAssay (NCATS).
Results filed as inconclusive are left out. Active and inactive are the calls of the source. Calls come from the whole dose curve; as a rule, active = well fitted curve in the direction sought with a large enough effect; inconclusive = small, poorly fitted or top-dose-only effect, or another doubt; inactive = no such curve, though single readings can be large; an effect the other way counts as inactive or inconclusive.

Assays:
[1] = qHTS to identify inhibitors of the type 1 interferon - major histocompatibility complex class I in skeletal muscle: primary screen against the NCATS Pharmaceutical Collection (AID 1347407);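 note: luminescence of HiBiT knocked into endogenous HLA-B as interferon-induced MHC class I level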
How it was run: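 Cells were seeded with 4 ng/ml IFN-beta, incubated 1 h, then dosed with compounds over eight 1:5 steps up to 46 uM final. After 24 h at 37 C, HiBiT lytic reagent was added and luminescence read after 10 min lysis in the dark.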

[2] = target: Protein phosphatase 1D (Homo sapiens) (UniProt O15297); assay: RapidFire Mass Spectrometry qHTS Assay for Modulators of WT P53-Induced Phosphatase 1 (WIP1) (AID 1347424);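 note: amount of dephosphorylated VEPPL-S-QETFS peptide product formed by WIP1; series mostly up to about 63 µM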
How it was run: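 10 nM WIP1 preincubated with compounds 1 hr at room temperature in pH 7.5 Tris buffer with 30 mM MgCl2, 1 mM TCEP; 2 uM VEPPL-pS-QETFS phosphopeptide for 5 min, formic acid quench; dephosphorylated product quantified by RapidFire MS against labelled standard.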

[3] = target: Protein phosphatase 1D (Homo sapiens) (UniProt O15297); assay: Rhodamine-PBP qHTS Assay for Modulators of WT P53-Induced Phosphatase 1 (WIP1) (AID 1347425)
How it was run: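 Read-out: Rhodamine-PBP fluorescence (ex 525/em 598 nm) for released Pi, read each minute for 11 min after adding 10 uM VEPPL-pS-QETFS; signal taken as f1 minus pre-substrate f0. Enzyme 5 nM WIP1 with 1 hr room-temperature compound preincubation.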

[4] = Primary qHTS for inhibitors of La Crosse Virus (LACV) - induced cell death in SH-SY5Y cells (AID 1508616);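 note: top concentration of the series differs between compounds; higher means more rescue of cells from virus-induced death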
How it was run: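 Readout was luminescence from ATPLite 1step added after a 6-day LACV infection (0.01 MOI) of SH-SY5Y cells that had received pin-transferred compound 24 hr after seeding.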

[5] = target: Calcium and integrin-binding protein 1 (Homo sapiens) (UniProt Q99828); assay: Primary qHTS for Identification of Calcium Integrin Binding Protein 1 (CIB1) Competitor (AID 1508620);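 note: GST tagged CIB1 binding a fluorescein labelled alphaIIb integrin peptide tracer; top concentration of the series differs between compounds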
How it was run: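 Fluorescence polarization competition: GST-tagged CIB1 (1 uM final) preincubated with compound 15 min at room temperature, then FITC-labelled alphaIIb peptide (100 nM final) added. After 15 min at room temperature, polarization read at Ex 480/Em 540.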

Measured: outcome

Chain of Calcium and integrin-binding protein 1 (Homo sapiens) (Q99828 whole entry, looked up): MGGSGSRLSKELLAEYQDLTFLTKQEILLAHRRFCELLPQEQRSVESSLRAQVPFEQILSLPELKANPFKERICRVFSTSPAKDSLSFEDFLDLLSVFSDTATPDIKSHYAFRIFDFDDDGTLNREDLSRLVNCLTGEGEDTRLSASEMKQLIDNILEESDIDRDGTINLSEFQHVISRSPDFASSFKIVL
Chain of Protein phosphatase 1D (Homo sapiens) (O15297 whole entry, looked up): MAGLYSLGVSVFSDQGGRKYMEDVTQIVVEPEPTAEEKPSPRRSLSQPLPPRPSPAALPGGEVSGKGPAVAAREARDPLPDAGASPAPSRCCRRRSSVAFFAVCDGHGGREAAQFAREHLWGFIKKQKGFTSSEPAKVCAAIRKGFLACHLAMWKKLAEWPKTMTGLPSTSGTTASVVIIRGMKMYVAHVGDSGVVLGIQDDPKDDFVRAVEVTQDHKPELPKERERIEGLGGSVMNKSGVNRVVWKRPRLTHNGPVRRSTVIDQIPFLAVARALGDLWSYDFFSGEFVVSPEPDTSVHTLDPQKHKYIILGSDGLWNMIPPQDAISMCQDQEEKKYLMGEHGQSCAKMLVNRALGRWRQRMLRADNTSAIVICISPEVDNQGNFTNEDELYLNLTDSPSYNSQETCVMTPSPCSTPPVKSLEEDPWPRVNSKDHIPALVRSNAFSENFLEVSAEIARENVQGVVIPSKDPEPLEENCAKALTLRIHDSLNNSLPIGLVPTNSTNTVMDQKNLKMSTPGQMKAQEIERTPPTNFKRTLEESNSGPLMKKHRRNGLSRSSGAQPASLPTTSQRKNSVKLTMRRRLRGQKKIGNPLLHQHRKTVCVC

CN[C@@H]1[C@H](O)[C@H](NC)[C@H]2O[C@@]3(O)C(=O)C[C@@H](C)O[C@H]3O[C@@H]2[C@H]1O
inactive: all assays above

CC(=O)N(CC(O)CN(C(C)=O)c1c(I)c(C(=O)NCC(O)CO)c(I)c(C(=O)NCC(O)CO)c1I)c1c(I)c(C(=O)NCC(O)CO)c(I)c(C(=O)NCC(O)CO)c1I (configuration not stated)
inactive: all assays above

NS(=O)(=O)c1cc(-c2nn[nH]n2)c(NCc2cccs2)cc1Cl
not listed: [3]
inactive: all other assays above

NS(=O)(=O)c1cc(C2(O)NC(=O)c3ccccc32)ccc1Cl (configuration not stated)
not listed: [3]
inactive: all other assays above

CC(=O)Oc1cccc(O)c1
not listed: [3]
inactive: all other assays above

CCCCCC(N)=O
not listed: [3]
inactive: all other assays above

Cc1cccc(C)c1NC(=O)CC12CCCN1CCC2
not listed: [3]
inactive: all other assays above

NS(=O)(=O)c1cc2c(cc1C(F)(F)F)NCNS2(=O)=O
not listed: [3]
inactive: all other assays above

O=C(O)C(S)C(S)C(=O)O (configuration not stated)
not listed: [3]
inactive: all other assays above

CCN[C@H]1CN(CCCOC)S(=O)(=O)c2sc(S(N)(=O)=O)cc21
not listed: [3]
inactive: all other assays above

CC(=O)OCC(=O)[C@@]1(O)CC[C@H]2[C@@H]3CCC4=CC(=O)C=C[C@]4(C)[C@@]3(F)[C@@H](O)C[C@@]21C
inactive: all assays above
